The sequences below were run against HAX1 (assay: pooled miR-30 sensor sort-seq; sequence = guide strand). Details: shRNA.
For TTATCGTGGAAACGTATCCCTC, the sensor-assay potency score (higher = more potent) was -1.22.
Work on TACTAGGTCATCAAAGCCGAAG yielded a sensor-assay potency score (higher = more potent) of -1.1.
Work on TGCTATTGAAATCTCGTACTAG yielded a sensor-assay potency score (higher = more potent) of 0.119.
Work on TAGGACTGCTATCTGCTTCGTG yielded a sensor-assay potency score (higher = more potent) of 0.298.
TATTGAAATCTCGTACTAGGTC showed a sensor-assay potency score (higher = more potent) of -0.361.
TTGGTCACAGAGATGCTCTTGA gave a sensor-assay potency score (higher = more potent) of 0.864.
Sequence TTCACTATTCCACATATCCAAG has a sensor-assay potency score (higher = more potent) of -1.52.
In the case of ACTTCTTGCATCACTCTCCAAG, the sensor-assay potency score (higher = more potent) is reported as -1.46.
TTAGTGATCTTGGTCACAGAGA was tested, and the sensor-assay potency score (higher = more potent) was -0.982.
In the case of TACTTAAGCATTGAGTCCCGAA, the sensor-assay potency score (higher = more potent) is reported as -0.493.
Work on TTACTGTAGTCTCTGTCCGGCC yielded a sensor-assay potency score (higher = more potent) of -0.884.
With TCACTGTCCACCACAGTCCGGC the sensor-assay potency score (higher = more potent) was -0.474.

What follows are sequences tested against HBA1 in the same assay as above. Details: shRNA.
TACGGGTGCAGGAAGGGGAGGA was tested, and the sensor-assay potency score (higher = more potent) was -0.675.
For AAGGGGCAAGAAGCATGGCCAC, the sensor-assay potency score (higher = more potent) was -1.79.
In the case of CAGGAAGGGGAGGAGGGGCTGG, the sensor-assay potency score (higher = more potent) is reported as -1.95.
TCAAAGACCACGGGGGTACGGG showed a sensor-assay potency score (higher = more potent) of -0.714.
Work on TTCAAAGACCACGGGGGTACGG yielded a sensor-assay potency score (higher = more potent) of -1.1.
In the case of ACGGGGGTACGGGTGCAGGAAG, the sensor-assay potency score (higher = more potent) is reported as -2.14.
AAGACCACGGGGGTACGGGTGC showed a sensor-assay potency score (higher = more potent) of -0.867.
Sequence AAAGACCACGGGGGTACGGGTG has a sensor-assay potency score (higher = more potent) of -1.54.
ACCACGGGGGTACGGGTGCAGG gave a sensor-assay potency score (higher = more potent) of -2.46.

The sequences below were run against HBA2 in the same assay as above. Details: shRNA.
TGGCTTAGGAGCTTGAAGTTGA was tested, and the sensor-assay potency score (higher = more potent) was -0.42.
AAGACCAGGAAGGGCCGGTGCA showed a sensor-assay potency score (higher = more potent) of -1.15.
Sequence TTGGGAGGCCCAGCGGGCAGGA has a sensor-assay potency score (higher = more potent) of -2.
In the case of TCAAAGACCAGGAAGGGCCGGT, the sensor-assay potency score (higher = more potent) is reported as 0.259.
In the case of AAGGGCCGGTGCAAGGAGGGGA, the sensor-assay potency score (higher = more potent) is reported as -0.735.
TGCAAGGAGGGGAGGAGGGCCC gave a sensor-assay potency score (higher = more potent) of -1.68.
Sequence TTTATTCAAAGACCAGGAAGGG has a sensor-assay potency score (higher = more potent) of -0.785.
AAGTAGGTCTTGGTGGTGGGGA gave a sensor-assay potency score (higher = more potent) of -0.536.
In the case of TATTCAAAGACCAGGAAGGGCC, the sensor-assay potency score (higher = more potent) is reported as -0.938.
Sequence AAGTTGACCGGGTCCACCCGAA has a sensor-assay potency score (higher = more potent) of -0.435.
For AGACCAGGAAGGGCCGGTGCAA, the sensor-assay potency score (higher = more potent) was -1.65.
Work on AGGGCCGGTGCAAGGAGGGGAG yielded a sensor-assay potency score (higher = more potent) of -1.98.
TTATTCAAAGACCAGGAAGGGC showed a sensor-assay potency score (higher = more potent) of -1.06.
In the case of TTCAAAGACCAGGAAGGGCCGG, the sensor-assay potency score (higher = more potent) is reported as -0.416.
For AGGAAGGGCCGGTGCAAGGAGG, the sensor-assay potency score (higher = more potent) was -2.16.

Each sequence was assayed against HBB in the same assay as above. Details: shRNA.
For TTCTTTGCCAAAGTGATGGGCC, the sensor-assay potency score (higher = more potent) was -0.0247.
With TCACTCAGTGTGGCAAAGGTGC the sensor-assay potency score (higher = more potent) was -1.09.
In the case of TAGACCACCAGCAGCCTGCCCA, the sensor-assay potency score (higher = more potent) is reported as -0.865.
For ATCAGGAGTGGACAGATCCCCA, the sensor-assay potency score (higher = more potent) was -1.55.
Further: reference of the scale not given here.
